From PubChem BioAssay (Tox21) come the findings set out here.

Each structure is given as a SMILES string. Results filed as inconclusive are left out. Where a call stands in place of a potency, no number is given. Values without a mark were called inactive. Activity calls are given as the source filed them. The call rests on the fitted dose curve; in most records, active means well fitted cell-killing curve with a large enough effect in the repeat runs; inconclusive means weak or mixed curves, or effect the other way; inactive means no such curve, though single readings can be large or run the other way.
Potency means the concentration at half of the fitted maximal effect.

A short description of this experiment: qHTS assay to identify small molecule agonists of the estrogen receptor alpha (ER-alpha) signaling pathway in the presence of an antagonist - cell viability counter screen (AID 1259386). Further: nearly all actives have a fitted effect of over 30% in size. Conditions: VM7Luc4E2 viability, CellTiter-Fluor fluorescence, 22 h; series mostly up to 92.4 µM. The text has this:
National Center for Advancing Translational Sciences [NCATS]
NIH Chemical Genomics Center [NCGC]
U.S. Environmental Protection Agency [EPA]
National Institutes of Environmental Health Sciences [NIEHS]
National Toxicology Program [NTP]
U.S. Food and Drug Administration [FDA]
Estrogen receptor (ER), a member of nuclear hormone receptor plays an important role in development, metabolic homeostasis and reproduction. Two subtypes of ER, ER-alpha and ER-beta, have similar expression patterns with some uniqueness in both types. Endocrine disrupting chemicals (EDCs) and their interactions with steroid hormone receptors like ER causes disruption of normal endocrine function. Therefore, it is important to understand the effect of environmental chemicals in ER signaling pathway. For identifying ER agonists, VM7Luc4E2 cell line has been used in the current assay.
VM7Luc4E2 cell line (provided by Denison MS, University of California) endogenously expresses full-length ER-alpha and is stably transfected with a plasmid containing four estrogen responsive elements (ERE) upstream of a luciferase reporter gene. This current screening for measuring luciferase reporter gene activity using VM7Luc4E2 cells against Tox21 10K library collection is a confirmation study on agonist mode screening in presence of ER-antagonist (ICI-182,780) at 10.0nM final concentration. The cytotoxicity of the compounds was tested in parallel by measuring the cell viability using CellTiter-Fluor assay system (Promega, Madison, WI) in the same wells.
Tox21 Assay Protocol Summary:
VM7Luc4E2 cells were cultured in phenol red free assay medium containing 10% charcoal stripped FBS for 5 days prior to the assay. The cells were dispensed at 4,000 cells in 4uL of assay medium per well into white wall/solid-bottom 1536-well plates (Corning Life Sciences, Corning, NY) using a Multidrop Combi (Thermo Fisher Scientific Inc., Waltham, MA) dispenser. After the assay plates were incubated at 37C and 5% CO2 for 24hr, 1uL of 10.0nM (final concentration) ICI-182,780 or assay buffer was added using two separate tips of Flying Reagent Dispenser (FRD, Aurora Discovery, San Diego, CA). Then 23nL of compounds dissolved in DMSO at 15 concentrations and positive controls or DMSO only was transferred to the assay plates by a Pintool station (Wako, San Diego, CA). The assay plates were incubated at 37C and 5% CO2 for 22hr. After 21hr incubation at 37C, 1uL/well CellTiter-Fluor reagent (Promega Corporation, Madison, WI) was added to each well using FRD and after 1hr incubation at 37C and 5% CO2, the fluorescence signal was measured on ViewLux plate reader (PerkinElmer, Shelton, CT).
In the case of `C=CCOCC(CO)(COCC=C)COCC=C`, the Potency result is “inactive”. On the same count and under the same terms, then `CCCCCCCCCCCCCCCCCCN(C)C`, with “inactive”; and `O=C(O)/C=C/c1ccccc1`, with “inactive”.

For `O=P(O)(O)OCC(O)CO` (stereo not given), the Potency entry was “inactive”.

Turning to `CCCOCCOCCOCCO`, the Potency entry is “inactive”.

Consider `CC(C)COC(=O)CCCCC(=O)OCC(C)C`, for which the Potency entry was “inactive”. The same measure, in the same setting: in the case of `C=COCCOCCOC=C` it was “inactive”. As to `CCC(C)N` (stereo not given), the Potency entry was “inactive”. The same measure, in the same setting: in the case of `CC(=O)OCC(=O)[C@@]1(O)[C@H](OC(C)=O)C[C@H]2[C@@H]3CCC4=CC(=O)C=C[C@]4(C)[C@@]3(F)[C@@H](O)C[C@@]21C` it was “inactive”; in that of `O=S(=O)(O)SSS(=O)(=O)O`, “inactive”. On the same count and under the same terms, then `CCN1CN(CC)CN(CC)C1`, with “inactive”; and `C[C@H](CCC(=O)NCC(=O)O)[C@H]1CC[C@H]2[C@@H]3[C@H](O)C[C@@H]4C[C@H](O)CC[C@]4(C)[C@H]3C[C@H](O)[C@]12C`, with “inactive”; and `CCCCC/C=C/CC(=O)OC`, with “inactive”. Still for that read-out and setting: then `Nc1cc(Cl)cc(S(=O)(=O)O)c1O`, with “inactive”; and `CC(=O)OC(C(=O)c1ccccc1)c1ccccc1` (stereo not given), with “inactive”; and `O=C(O)c1ccccc1C(=O)OCc1ccccc1`, with “inactive”. Regarding `CC(C)C(=O)Nc1cccc(C(F)(F)F)c1`, the Potency result was “inactive”. Regarding `CCCO`, the Potency entry is “inactive”. On the same count and under the same terms, in the case of `OCCCCCCCl` it was “inactive”. Turning to `CCOC(=O)C(C)(C)C`, the Potency entry is “inactive”.

For the compound `CC(=O)/C=C/c1ccco1`, the Potency entry is “inactive”. Consider `O=C(O)Cc1cccc(-c2cc(CCCCCCc3ccc(O[C@H]4O[C@H](CO)[C@@H](O)[C@H](O)[C@@H]4O)c(-c4cccc(CC(=O)O)c4)c3)ccc2O[C@H]2O[C@H](CO)[C@@H](O)[C@H](O)[C@@H]2O)c1`, for which the activity change, negative = cytotoxicity was 4.6% [at 0.349 µM].

Turning to `CC1(N)CCC(C(C)(C)N)CC1` (stereo not given), the Potency result is “inactive”. The same measure, in the same setting: then `CCCCC(=O)N(C)C`, with “inactive”. Still for that read-out and setting: in the case of `NC(=O)NNC(N)=O` it was “inactive”; in that of `Nc1ccc(S(=O)(=O)Nc2ccccn2)cc1`, “inactive”.

On to `CC1=NN(c2ccc(S(=O)(=O)O)cc2)C(=O)C1N=Nc1ccccc1` (stereo not given), for which the Potency is 30.6 µM (active). With `C=CCCCCCCCCCCC`, the activity change, negative = cytotoxicity was -2.37% [at 8.39 µM]. For `Nc1ccnc(=O)[nH]1`, the Potency entry was “inactive”. For `NC(=O)NC(=O)Cc1ccccc1`, the Potency result was “inactive”. On the same count and under the same terms, in the case of `CC(C)CCC(=O)CCC(C)C` it was “inactive”; in that of `CC(=O)Nc1ccc(C)cc1`, “inactive”.

Consider `CCCC(C)CC` (stereo not given), for which the Potency entry is “inactive”. With `CCCCCCCCCCCCCC(=O)OC`, the Potency entry was “inactive”. As to `COc1ccc(N=Nc2cc(C)c(N=Nc3ccc(S(=O)(=O)O)cc3)cc2OC)cc1`, the Potency is 27.3 µM (active). Turning to `CCCCOC(=O)C(C)OC(=O)CCC` (stereo not given), the Potency entry is “inactive”. Still for that read-out and setting: in the case of `Cc1c(C(C)C)c(=O)n(-c2ccccc2)n1C` it was “inactive”; in that of `COC(/C=C(\C)CCC=C(C)C)OC`, “inactive”; in that of `COc1ccc(OC)c(NC(=O)CC(C)=O)c1`, “inactive”. Turning to `O=C(CN1CCN(Cc2ccc3c(c2)OCO3)CC1)N1c2ccccc2Sc2ccccc21`, the Potency entry is “inactive”.
